# Measurements as given in PubChem BioAssay.
# Values joined by “and” are separate entries in the source; they are usually repeats but may differ in a detail not shown here. Identical values can stand only once. Active and inactive are the calls of the source. Cut-off read from the data, not from the text of the source, unless noted: active = inhibition above about 80%; inactive = the rest.
# Legend:
# [1] = viability loss with induced miR-34 in A549 – imaging, A549 dox-inducible miR-34, nuclei and caspase counts, primary screen (AID 1347080;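 active = compounds whose cell count with miR-34 switched on is under 0.7 times the count with it off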); conditions: A549 miR-34 inducible, Hoechst nuclei count, 48 h
# [2] = MELAS cybrid and Rieske KO viability enhancers – cell-based, MELAS cybrids, Rieske KO mouse fibroblasts, CellTiter-Glo, primary screen (AID 1508586;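 active = mean z-score across replicates of 1.96 or higher in either the MELAS or the Rieske mutant cell line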;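 note: z relative to plate mean and SD of compound and empty wells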); conditions: low glucose
# [3] = galactose survival enhancers in mitochondrial complex I cybrids – cell-based, galactose medium, ATP luminescence, primary screen (AID 1645843;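 active = z-score of at least 1.8 in each of two replicates, scored against plate mean and spread of sample wells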;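 note: positive z means more ATP and so rescue of galactose-driven cybrid death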); conditions: complex I mutant cybrid cells, 72 h, stronger effect = higher value
# [4] = growth inhibition, single agent or in combination, cell-based, chromothripsis tumors, cisplatin or BGB combos (AID 1671449); conditions: LFS_MB_P medulloblastoma cells;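 note: cells exposed for 96 hours; 0% = vehicle DMSO and 100% = killing by high DMSO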
# [5] = growth inhibition, single agent and combos, cell-based, chromothripsis tumors, cisplatin or BGB combos (AID 1671450); conditions: HDN33 neuroblastoma cells, stronger effect = higher value;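 note: cells exposed to compound for four days; 0% = vehicle DMSO and 100% = cell killing by high DMSO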
# [6] = growth inhibition, single agents and combos, ICB984, cell-based, cisplatin or BGB combos, synergistic combos for chromothripsis tumors (AID 1671451; call rule not given here;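 note: cells exposed for 96 hours before readout; 0% = vehicle DMSO and 100% = killing by high DMSO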); conditions: ICB984 medulloblastoma cells, drug combinations, stronger effect = higher value
# [7] = growth inhibition, single agents and combos, LFS_MB_1R, cell-based, cisplatin or BGB combos, synergistic combos for chromothripsis tumors (AID 1671452); conditions: LFS_MB_1R medulloblastoma cells, stronger effect = higher value;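 note: cells exposed for 96 hours before readout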
# [8] = growth inhibition, single agents and combos, HTB85, cell-based, BGB or cisplatin IC20 combos, synergistic combos for chromothripsis tumors (AID 1671453); conditions: HTB85 osteosarcoma cells, drug combinations, stronger effect = higher value;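 note: cells exposed for 96 hours before readout; 0% = vehicle DMSO and 100% = high DMSO killing control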
# [9] = growth inhibition, single agents and combos, CRL2098, cell-based, BGB or cisplatin IC20 combos, synergistic combos for chromothripsis tumors (AID 1671454); conditions: CRL2098 osteosarcoma cells, drug combinations, stronger effect = higher value;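 note: cells exposed for 96 h before readout; 0% = vehicle DMSO and 100% = killing by high DMSO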
# [10] = growth inhibition, single agents and combos, HD-MB03, cell-based, BGB or cisplatin IC20 combos, synergistic combos for chromothripsis tumors (AID 1671455; in the data active = inhibition above about 83%;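 note: 0% = vehicle DMSO and 100% = high DMSO as cytotoxic control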); conditions: HD-MB03 medulloblastoma cells, stronger effect = higher value
# [11] = growth inhibition, single agents and combos, UWB1.289, cell-based, BGB or cisplatin combos, synergistic combos for chromothripsis tumors (AID 1671456); conditions: UWB1.289 ovarian carcinoma cells, stronger effect = higher value;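 note: cells exposed to compound for four days; 0% = vehicle DMSO and 100% = killing by high DMSO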
# [12] = growth inhibition, single agents and combos, LFS_MB_2R, cell-based, cisplatin combos, synergistic combos for chromothripsis tumors (AID 1671457); conditions: LFS_MB_2R medulloblastoma cells, stronger effect = higher value;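 note: cells exposed to compound for four days before readout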
# [13] = growth inhibition, MDA-MB-436, cell-based, BGB or cisplatin combos, synergistic combos for chromothripsis tumors (AID 1671458; call rule not given here;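 note: cells exposed for 96 hours; 0% = vehicle DMSO and 100% = killing by high DMSO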); conditions: MDA-MB-436 breast carcinoma growth inhibition, drug combinations, stronger effect = higher value
# [14] = UWB1.289_BRCA1 ovarian cancer growth, cell-based, BGB or cisplatin combinations (AID 1671459); conditions: UWB1.289 BRCA1 ovarian carcinoma, drug combinations, stronger effect = higher value
# [15] = drug combination toxicity in non-malignant astrocytes – cell-based, BGB or cisplatin IC20 combos, cytotoxicity control for chromothriptic childhood tumor combination screen (AID 1671460); conditions: Human astrocytes, viability inhibition, drug combinations, at 0.5 µM, stronger effect = higher value;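 note: cells exposed to compounds for 96 hours before viability readout; 0% = vehicle and 100% = killing control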
# [16] = BT084 cell growth, single and combined drugs, ICGC_MB145, cisplatin and BGB IC40 combos (AID 1671461); conditions: BT084 medulloblastoma cells, drug combinations, stronger effect = higher value;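 note: cells exposed to drugs for 96 hours; 0% = vehicle DMSO and 100% = high DMSO full killing control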
# [17] = RCMB18 cell growth, single agent and combined, cisplatin and BGB IC40 combos (AID 1671462); conditions: RCMB18 medulloblastoma cells, stronger effect = higher value;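 note: cells exposed to compound for four days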
# [18] = CRL1545 cell growth, single agent and combined, cisplatin and BGB IC20 combos (AID 1671464); conditions: CRL1545 osteosarcoma cells, stronger effect = higher value;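 note: cells exposed to compound for 96 hours before readout; 0% = vehicle DMSO and 100% = high DMSO killing control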
# [19] = stronger effect = lower value, cell number ratio, induced over uninduced
# [20] = measured here: relative caspase fold change +Dox/-Dox
# [21] = measured here: total cells with miR-34 induction, stronger effect = lower value
# [22] = measured here: total cells without miR-34 induction
# [23] = MELAS cybrid survival, CellTiter-Glo 48 h, stronger effect = higher value
# [24] = Rieske KO mouse fibroblast survival, CellTiter-Glo 72 h
# [25] = measured here: combination with BGB IC40, at 0.05 µM
# [26] = measured here: with BGB IC20 combination, at 0.5 µM
# [27] = measured here: with cisplatin IC20 combination, at 0.5 µM
# [28] = measured here: combination with cisplatin, at 0.5 µM
# [29] = measured here: combination with cisplatin, at 5 µM
smiles,measurement,setting,value
Nc1nc(Cl)nc2c1ncn2C1CC(O)C(CO)O1 (configuration not stated),fold change,[1]; [19],0.657 (active) and 0.485 (active)
same,fold change,[1]; [20],3.27 and 5.56
same,cell count,[1]; [21],1440 and 1620
same,cell count,[1]; [22],2200 and 3330
same,z-score,[2]; [23],0.255 (inactive)
same,z-score,[2]; [24],0.0981
same,z-score,[3],-1.71 (inactive)
same,inhibition,"[4]; at 0.5 µM, stronger effect = higher value",-16% (inactive) and 3.33% (inactive)
same,inhibition,"[4]; measured here: combination with BGB IC20, at 0.005 µM",-14.4% and 7.64%
same,inhibition,"[4]; measured here: combination with BGB IC40, at 0.005 µM",-28.7% and 21.8%
same,inhibition,[4]; [25],-54.9% and 15%
same,inhibition,"[4]; measured here: combination with cisplatin, at 0.5 µM, stronger effect = higher value",-23.7% and 50.7%
same,inhibition,"[4]; measured here: combination with cisplatin, at 5 µM, stronger effect = higher value",76.7% and 86.2%
same,inhibition,"[5]; BGB combo, at 5 µM",83.3% and 87.6%
same,inhibition,[5]; at 0.5 µM,6.11% (inactive) and 14.7% (inactive)
same,inhibition,"[5]; cisplatin combo, at 5 µM",79% and 81.5%
same,inhibition,[5]; [26],10.3% and 9.34%
same,inhibition,[5]; [27],-1.24% and 16.1%
same,inhibition,"[5]; single agent, at 5 µM",84.5% and 87.2%
same,inhibition,"[6]; BGB IC20 combo, at 0.005 µM",-1.92% and -30.4%
same,inhibition,"[6]; BGB IC40 combo, at 0.005 µM",-14.5% and -25.7%
same,inhibition,"[6]; BGB IC40 combo, at 0.05 µM",-14.6% and -11.7%
same,inhibition,[6]; at 0.5 µM,-34.2% (inactive) and -10.6% (inactive)
same,inhibition,"[6]; cisplatin combo, at 0.05 µM",-18.7% and -11.7%
same,inhibition,"[6]; cisplatin combo, at 0.5 µM",-35.7% and -23.4%
same,inhibition,"[6]; cisplatin combo, at 5 µM",-35.2% and -39.5%
same,inhibition,"[6]; measured here: 5 uM single agent, at 5 µM",-14.9% and -11.7%
same,inhibition,[7]; at 0.5 µM,-20.9% (inactive) and -13% (inactive)
same,inhibition,[7]; [25],-46.2% and -32.5%
same,inhibition,[7]; [28],26.2% and 30.5%
same,inhibition,[7]; [29],52% and 76.7%
same,inhibition,[8]; at 0.5 µM,22.5% (inactive) and 18.5% (inactive)
same,inhibition,"[8]; measured here: with BGB IC20, at 0.5 µM",21.3% and 13.2%
same,inhibition,"[8]; measured here: with BGB IC20, at 5 µM",92.2% and 94.6%
same,inhibition,"[8]; measured here: with cisplatin IC20, at 0.5 µM",10.1% and 11.2%
same,inhibition,"[8]; measured here: with cisplatin IC20, at 5 µM",90.5% and 90%
same,inhibition,"[8]; single agent, at 5 µM",94.7% and 91.5%
same,inhibition,[9]; at 0.5 µM,-92.1% (inactive) and -37.1% (inactive)
same,inhibition,"[9]; measured here: combination with BGB at IC20, at 0.5 µM",-60.9% and -36.5%
same,inhibition,"[9]; measured here: combination with cisplatin at IC20, at 0.5 µM",-146% and -71.4%
same,inhibition,[10]; at 0.5 µM,93.4% (active) and 93.2% (active)
same,inhibition,"[10]; measured here: combo with BGB at IC20, at 0.5 µM",87.7% and 88.9%
same,inhibition,"[10]; measured here: combo with cisplatin at IC20, at 0.5 µM",96.3% and 94.8%
same,inhibition,[11]; at 0.5 µM,12.5% (inactive) and 14.8% (inactive)
same,inhibition,"[11]; measured here: inhibition with BGB combination, at 0.05 µM",-7.25% and -6.1%
same,inhibition,"[11]; measured here: inhibition with cisplatin combination, at 0.05 µM",-13.8% and -6.66%
same,inhibition,[12]; at 0.5 µM,-3.57% (inactive) and 10.2% (inactive)
same,inhibition,[12]; [28],24.5% and 43.1%
same,inhibition,[12]; [29],61.9% and 69.5%
same,inhibition,[13]; at 0.5 µM,3.02% (inactive) and 2.95% (inactive)
same,inhibition,"[13]; measured here: BGB combination, at 0.5 µM",-5.54% and -2.62%
same,inhibition,"[13]; measured here: BGB combination, at 5 µM",46.1% and 53.6%
same,inhibition,"[13]; measured here: cisplatin combination, at 0.5 µM",-4.37% and -12.8%
same,inhibition,"[13]; measured here: cisplatin combination, at 5 µM",61.1% and 70%
same,inhibition,"[14]; BGB combination, concentration series, at 5 µM",43.2% and 57.7%
same,inhibition,[14]; at 0.5 µM,20.9% (inactive) and 19.3% (inactive)
same,inhibition,"[14]; cisplatin combination, concentration series, at 5 µM",48.4% and 63.7%
same,inhibition,[15],58.1% (inactive) and 38.4% (inactive)
same,inhibition,[15]; measured here: combo with BGB IC20,62.6% and 39.2%
same,inhibition,[15]; measured here: combo with cisplatin IC20,42.6% and 31.2%
same,inhibition,[16]; at 0.5 µM,-0.858% (inactive) and 10.4% (inactive)
same,inhibition,"[16]; cisplatin combination, at 0.5 µM",37.2% and 42%
same,inhibition,"[16]; cisplatin combination, at 5 µM",65.8% and 54%
same,inhibition,"[16]; measured here: BGB IC40 combination 0.05 uM, at 0.05 µM",-30.7% and 12.8%
same,inhibition,"[16]; single agent, at 5 µM",1.68% and 7.77%
same,inhibition,[17]; at 0.5 µM,19.1% (inactive) and 26.3% (inactive)
same,inhibition,"[17]; cisplatin combo, at 5 µM",83.6% and 81.2%
same,inhibition,"[17]; measured here: BGB IC40 combination, at 0.05 µM",-5.46% and 2.56%
same,inhibition,[17]; [28],70.6% and 65.1%
same,inhibition,"[17]; single agent, at 5 µM",27.8% and 40.5%
same,inhibition,[18]; at 0.5 µM,-27.8% (inactive) and -35.8% (inactive)
same,inhibition,[18]; [26],-14.9% and -11.9%
same,inhibition,[18]; [27],-36.5% and -47.7%
same,inhibition,"[18]; single agent, at 0.05 µM",-95.3% and 17.3%
same,inhibition,"[18]; single agent, at 5 µM",75.8% and 80.1%
Cn1c(=O)c2c(nc(N3CCNCC3)n2Cc2ccccc2)n(C)c1=O,fold change,[1]; [19],0.839 (inactive)
same,fold change,[1]; [20],0.525
same,cell count,[1]; [21],7900
same,cell count,[1]; [22],9410
same,z-score,[2]; [23],-1.69 (inactive)
same,z-score,[2]; [24],-0.314
same,z-score,[3],0.525 (inactive)
CCC(C)n1ncn(-c2ccc(N3CCN(c4ccc(OCC5CO[C@](Cn6cncn6)(c6ccc(Cl)cc6Cl)O5)cc4)CC3)cc2)c1=O (some centres not stated),fold change,[1]; [19],0.844 (inactive) and 0.945 (inactive)
same,fold change,[1]; [20],0.375 and 1.03
same,cell count,[1]; [21],6320 and 8160
same,cell count,[1]; [22],7490 and 8630
same,z-score,[2]; [23],0.58 (inactive) and -0.288 (inactive)
same,z-score,[2]; [24],-0.239 and 0.0468
same,z-score,[3],-2.34 (inactive)
Cc1c(CNC(=O)C(=O)c2c(-c3ccccc3)cc3ccccn23)cnn1C,fold change,[1]; [19],0.827 (inactive)
same,fold change,[1]; [20],2.08
same,cell count,[1]; [21],7720
same,cell count,[1]; [22],9330
same,z-score,[2]; [23],0.665 (inactive)
same,z-score,[2]; [24],-0.13
same,z-score,[3],0.815 (inactive)
O=C(O)CSc1nc(-c2cccc(Cl)c2)no1,fold change,[1]; [19],0.912 (inactive)
same,fold change,[1]; [20],0.254
same,cell count,[1]; [21],8810
same,cell count,[1]; [22],9660
same,z-score,[2]; [23],0.659 (inactive)
same,z-score,[2]; [24],-0.279
same,z-score,[3],0.49 (inactive)
CN(Cc1noc(C2CCCC2)n1)C(=O)c1nc(=O)[nH]c2ccccc12,fold change,[1]; [19],0.914 (inactive)
same,fold change,[1]; [20],1.01
same,cell count,[1]; [21],8520
same,cell count,[1]; [22],9320
same,z-score,[2]; [23],-0.339 (inactive)
same,z-score,[2]; [24],0.124
same,z-score,[3],-0.525 (inactive)
COc1ccc(C=CC(=O)O)cc1O,fold change,[1]; [19],0.917 (inactive)
same,fold change,[1]; [20],0.34
same,cell count,[1]; [21],9250
same,cell count,[1]; [22],10100
same,z-score,[2]; [23],0.642 (inactive)
same,z-score,[2]; [24],-0.171
same,z-score,[3],0.285 (inactive)
